Sm TGR inh: S. mansoni TGR enzyme inhibition; Potency, µM (top dose mostly 114 µM), without a hit: at the top dose activity change, negative = inhibition, hits mostly inhibitors; purified TGR, DTNB reduction, TNB absorbance 405 nm; Q962Y6; 360,000 compounds, 3% hits; AID 485364; also: potency is read from the fitted curve at half-maximal effect; % is scaled to controls: 0 for no effect and ±100 for the full control effect; nearly all actives have a fitted effect of over 60% in size
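TGR 20 nM + NADPH 100 uM (dispensed conc.), cpd preinc 15 min RT; start with NADPH (500 uM addition) then DTNB (15 mM addition). Kinetic TNB absorbance, 405 nm filter. Four-parameter Hill fit across titration.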
Pf growth 96h: inhibits malaria parasite growth, 96 h; AID 504834; Potency, µM (highest dose often 28.7 µM), for inactives: top-dose activity change, negative = inhibition, usual class: inhibitors; 320,000 compounds, 6.9% hits; P. falciparum luciferase reporter growth, 96 h; also: potency is read from the fitted curve at half-maximal effect; % is scaled to controls: 0 for no effect and ±100 for the full control effect
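Infected RBCs, 2% Hct / 0.05% parasitemia final; luciferase-reporter P. falciparum; cpd 96 h, 37 C, 5% CO2; luciferase detection reagent; luminescence.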
CHX counter: counter-screen hit for Shiga toxin inhibitors, cycloheximide; cell reporter, cycloheximide protein synthesis inhibition counterscreen; max response, %; 300,000 compounds, 12% hits; AID 2314; in the data active = max response mostly above about 13%, no sharp cut-off; inactive = mostly below about 14%; also: read at 38.3 µM for the half of the compounds with a filed dose; 0% is about no effect
NS1 function inh: blocks influenza NS1 protein function; Potency, µM (highest dose often 46.1 µM), for inactives: at the top dose activity, positive = more growth; 270,000 compounds, 0.4% hits; calls by dose curve; also: potency is read from the fitted curve at half-maximal effect; actives are rising curves; nearly all actives have a fitted effect of over 50% in size
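Compounds were scored for reversing the slow growth caused by influenza A NS1 in S. cerevisiae, measured by optical density at 600 nm. Assay medium contained 2% galactose at pH 6.0; NS1-free yeast of the same strain were the positive control.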
Shiga inhibitor: blocks Shiga toxin action in Vero cells; 290,000 compounds, 9.2% hits; inhibition, % at 38.7 µM; AID 2315; Vero cells, Shiga toxin protein synthesis inhibition reporter; in the data active = inhibition mostly above about 28%, no sharp cut-off; inactive = mostly below about 43%; also: 0% is about no effect
Pf growth 48h: inhibits P. falciparum growth in the first generation, 48 h. P. falciparum luciferase growth in erythrocytes, 48 h. Potency, µM (top dose mostly 28.7 µM), for the others: top-dose activity change, negative = inhibition, hits mostly inhibitors. 310,000 compounds, 5.9% hits. AID 504832; also: potency is read from the fitted curve at half-maximal effect; % is scaled to controls: 0 for no effect and ±100 for the full control effect
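Cell-based growth assay: transgenic P. falciparum expressing firefly luciferase, cultured in red cells within RPMI 1640 containing 0.5% w/v Albumax, 24 mM bicarbonate and gentamycin. A drop in luciferase activity indicates inhibition.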
* hit, by the source's call. Compounds with a hit are over-represented: about 21% of the library has one in this group of screens. Unless noted, calls follow the shape of the dose curve; as a rule, active = well fitted curve in the direction sought with a large enough effect; inconclusive = small, poorly fitted or top-dose-only effect, or another doubt; inactive = no such curve, though single readings can be large; an effect the other way counts as inactive or inconclusive.

Results for CCCC(=O)NNC(=O)c1ccoc1C ?
Sm TGR inh: 1%; Pf growth 96h: 10%; CHX counter: -2; NS1 function inh: 12%; Shiga inhibitor: 7; Pf growth 48h: 5%

Results for Cc1ccccc1Nc1nnc(SCC(=O)NCc2cccs2)s1 ?
Sm TGR inh: 9%; Pf growth 96h: inconclusive; CHX counter: -2; NS1 function inh: -3%; Shiga inhibitor: -5; Pf growth 48h: inconclusive

Results for Clc1ccc(/C=C/c2ncc3ccccn23)cc1 ?
Sm TGR inh: 6%; Pf growth 96h: 0%; CHX counter: 33*; NS1 function inh: -32%; Shiga inhibitor: 83*; Pf growth 48h: 28%

Results for Cn1c(Sc2ccc(-c3cccnc3)n2C)ccc1-c1cccnc1 ?
NS1 function inh: -4%

How did Cc1cc2nc(-c3ccc(NC(=O)C(C)C)cc3)oc2cc1C do in these assays?
Sm TGR inh: 6%; CHX counter: 54*; NS1 function inh: inconclusive; Shiga inhibitor: 80*; Pf growth 48h: 300%

Results for Cc1cc2c(cc3c(SCc4ccc(Cl)cc4)nnc(C)n32)o1 ?
Sm TGR inh: 0%

Results for Cc1ccc(C)c(OC(=O)CSc2nnc(-c3ccc4c(c3)OCO4)o2)c1 ?
Sm TGR inh: -24%

Results for C[C@H](NC(=O)OC(C)(C)C)c1nnc(SCc2c(F)cccc2Cl)o1 ?
Sm TGR inh: 5%

Results for C/C(=N\Nc1ccc([N+](=O)[O-])cc1)c1ccc(C#N)cc1 ?
Sm TGR inh: 0%; Pf growth 96h: 19%; CHX counter: -5; NS1 function inh: 0%; Shiga inhibitor: 10; Pf growth 48h: 59%

What do the screens show for `CS(=O)(=O)c1ccc2nc(NC(=O)Nc3ccc(Cl)c(Cl)c3)sc2c1`?
Sm TGR inh: 4%; Pf growth 96h: 47%; CHX counter: -2; NS1 function inh: inconclusive; Shiga inhibitor: 12; Pf growth 48h: -22%

Results for O=C(NC(=S)NCCC1=CCCCC1)c1ccco1 ?
Sm TGR inh: -23%; Pf growth 96h: inconclusive; CHX counter: 37*; NS1 function inh: -19%; Shiga inhibitor: 107*; Pf growth 48h: 116%

Results for COc1ccc(C(=O)Nc2ccc(C(=O)N3CCC(C)CC3)cc2)cc1OC ?
Sm TGR inh: 7%; Pf growth 96h: 2.6µM*; CHX counter: -3; NS1 function inh: -4%; Shiga inhibitor: 30; Pf growth 48h: inconclusive

Results for O=C(NCCn1cc(SCC(=O)N2CCOCC2)c2ccccc21)c1ccccc1 ?
Sm TGR inh: -21%; Pf growth 96h: 44%; CHX counter: 19*; NS1 function inh: -18%; Shiga inhibitor: 37*; Pf growth 48h: 13%

What do the screens show for `CC(C)=C1Cc2ccccc2C1=O`?
Sm TGR inh: -33%; Pf growth 96h: inconclusive; CHX counter: 6; Shiga inhibitor: -6; Pf growth 48h: inconclusive

How did CC1(C)CC(=O)c2c(noc2-c2ccccc2)C1 do in these assays?
Sm TGR inh: 4%; Pf growth 96h: inconclusive; CHX counter: 31*; NS1 function inh: 2%; Shiga inhibitor: 58*; Pf growth 48h: inconclusive

How did CN(C)CCNC(=O)CN1C(=O)COc2ccc(C(C)(C)C)cc21 do in these assays?
Sm TGR inh: -9%; Pf growth 96h: -3%; CHX counter: -6; NS1 function inh: -3%; Shiga inhibitor: -9

How did c1ccc(-c2nc(-c3nccc4ccccc34)oc2-c2ccccc2)cc1 do in these assays?
Sm TGR inh: 0%; Pf growth 96h: 33%; CHX counter: 46*; NS1 function inh: -6%; Shiga inhibitor: 74*; Pf growth 48h: 45%

Results for COc1ccc(NC(=O)Cn2c(=O)n(CCC(=O)NCCc3ccc(OC)c(OC)c3)c(=O)c3ccccc32)cc1Cl ?
Sm TGR inh: 5%

What do the screens show for `O=[N+]([O-])c1cc(-c2nc(-c3ccccc3)no2)ccc1NC1CCCCC1`?
Sm TGR inh: -13%

What do the screens show for `O=C(O)c1ccc(N/N=C/C=C/c2ccccc2[N+](=O)[O-])cc1`?
Sm TGR inh: 7%; Pf growth 96h: inactive; CHX counter: 45*; Shiga inhibitor: 52*; Pf growth 48h: inactive

How did O=C(Nc1ccccc1)c1cc(S(=O)(=O)NCc2ccncc2)ccc1Cl do in these assays?
Sm TGR inh: -20%; Pf growth 96h: 12µM*; CHX counter: 1; NS1 function inh: -4%; Shiga inhibitor: -3; Pf growth 48h: -6%

What do the screens show for `Clc1cc(Cl)c2nc(N3CCOCC3)sc2c1`?
Sm TGR inh: 2%; CHX counter: 31*; NS1 function inh: -11%; Shiga inhibitor: 51*; Pf growth 48h: 101%

How did COc1ccc(NC(=S)NC(C)C(c2ccccc2)N2CCOCC2)cc1 (centres undefined) do in these assays?
Sm TGR inh: 8%; Pf growth 96h: 15µM*; CHX counter: 9; Shiga inhibitor: -5; Pf growth 48h: inconclusive

How did COC(=O)Nc1ccc2c(c1)N(C(=O)CCN1CCN3CCCC3C1)c1ccccc1S2 (centres undefined) do in these assays?
Sm TGR inh: -3%; Pf growth 96h: inconclusive; CHX counter: -2; NS1 function inh: -11%; Shiga inhibitor: -5; Pf growth 48h: inconclusive

How did COc1cc2c(cc1OC)C1=C(C#N)CN(CC(=O)O)CN1CC2 do in these assays?
Sm TGR inh: 35µM*; Pf growth 96h: inconclusive; CHX counter: -2; NS1 function inh: inconclusive; Shiga inhibitor: -3

Results for CCOC(=O)c1c(C)[nH]c(C(=O)OC(C)C(=O)NCc2ccccc2)c1C (centres undefined) ?
Sm TGR inh: -13%; Pf growth 96h: 62%; Pf growth 48h: -18%

How did O=C1c2ccccc2CN1CCNC(=S)NC1CCCCC1 do in these assays?
Sm TGR inh: 12%; Pf growth 96h: 0%; CHX counter: 31*; Shiga inhibitor: 45*; Pf growth 48h: -11%

What do the screens show for `CCOC(=O)CNC(c1ccccc1)c1cc(Br)ccc1NC(=O)c1cccc(Cl)c1` (centres undefined)?
Sm TGR inh: 0%

What do the screens show for `CC(C)n1nc(C(=O)Nc2cccc(S(=O)(=O)NCc3ccco3)c2)c2ccccc2c1=O`?
Sm TGR inh: -16%; Pf growth 96h: inconclusive; CHX counter: 17*; NS1 function inh: -2%; Shiga inhibitor: 19; Pf growth 48h: inconclusive

From PubChem
